Measured values as given in PubChem BioAssay AID1986 (Sanford-Burnham Center for Chemical Genomics, 2009).
Values joined by “and” are separate entries in the source; they are usually repeats but may differ in a detail not shown here. Equal entries are not always repeated. In all, about 290,000 compounds went through this assay and about 890 (0.31%) were called active. No stated cut-off is given here; in the data, active means inhibition mostly above about 52% (no sharp cut-off); inactive means mostly below about 76%. The entries come from a sample that favours actives as a whole.

Assay: cell-free HIV fusion peptide-binding blockers – biochemical, uHTS, fluorescence dequenching, primary screen (AID 1986)
Settings: 30 min, stronger effect = higher value
[1] = measured here: repeat confirmation average inhibition, at 18.6 µM

Row | Compound | inhibition (at 20 µM) | inhibition [1] [%]
1 | O=C(c1ccccc1)N1N=C(c2ccccc2)CC1c1ccccc1 (stereo unspecified) | 1.1% (inactive) | 
2 | Cn1nc(-c2ccccc2)c(/C=N/O)c1Cl | -1.8% (inactive) | 
3 | CCC1C/C(=C/c2ccco2)C(=O)/C(=C/c2ccco2)C1 (stereo unspecified) | 68.9% (inactive) | 0.1
4 | CCCCC[C@H](O)/C=C/[C@H]1C=CC(=O)[C@@H]1C/C=C\CCCC(=O)O | 52.4% (active) | 
5 | CCCOC(=O)C1C2C=CC3(CN(c4cccc(Cl)c4)C(=O)C13)O2 (stereo unspecified) | 0.8% (inactive) | 
6 | O=C(O)C(c1ccccc1)N1C(=O)/C(=C\c2ccc(-c3ccccc3Cl)o2)SC1=S (stereo unspecified) | 94.5% (active) | 110
7 | Cc1ccc(S(=O)(=O)c2cc3c(=O)n4ccccc4nc3n(CCc3ccccc3)c2=N)cc1 | 25% (inactive) | 
8 | Cc1cccc(NC(=O)NC2CCCc3ccccc32)c1 (stereo unspecified) | -2.1% (inactive) | 
9 | O=C(O)CCCN1C(=O)/C(=C/c2cn(-c3ccccc3)nc2-c2cccs2)SC1=S | 79.6% (active) | 142
10 | O=C(O)CCCCCCCC(=O)O | -0.3% (inactive) | 
11 | Cc1ccc(S(=O)(=O)NC(=O)c2ccc(-c3ccc(C)c4ccccc34)o2)cc1 | 23.3% (inactive) | 
12 | Cc1ccccc1NC(=O)CN1C(=O)S/C(=C\c2cccn2-c2cccc(C(=O)O)c2)C1=O | -1.1% (inactive) | 
13 | CCCCOC(=O)Cn1c2ccc(OC)cc2c2nc3ccccc3nc21 | 53.3% (active) | 57.8
14 | C#CCn1c(-c2cccs2)nc2ccccc21 | 0% (inactive) | 
15 | C/C=C(\C)CN1CCN(c2ccccc2F)CC1 | -0.4% (inactive) | 
16 | O=C(O)c1nn(-c2cccc(Cl)c2)c(=O)cc1O | 24.3% (inactive) | 
17 | CCCc1ccc2oc(C(=O)NCCN3CCCC(O)C3)c(C)c2c1 (stereo unspecified) | 0.9% (inactive) | 
18 | COc1ccc(NC(=S)NC(NC(=O)CCl)C(Cl)(Cl)Cl)c([N+](=O)[O-])c1 (stereo unspecified) | 7.2% (inactive) | 
19 | COc1ccccc1/C=C/C=C1N=C(/C=C/c2ccc(Cl)cc2)OC/1=O | 56.4% (inactive) | -0.4
20 | Cc1cc[n+](-c2[nH]c(=O)sc2/C=N/N=C(\[O-])c2ccncc2)cc1C | 0% (inactive) | 
21 | CCOC(=O)c1nc(S(C)(=O)=O)ncc1N1CCOCC1 | -2.9% (inactive) | 
22 | Cc1cccc(C2=N/C(=C\c3cccs3)C(=O)O2)c1 | 4.7% (inactive) | 
23 | Cc1nc(=O)c(-c2ccccc2)c(C)n1CCCCCC(=O)O | -2.3% (inactive) | 

Row | Compound | inhibition (at 20 µM) | inhibition [1] [%]
24 | CCOC(=O)CC1C(=O)NCCN1c1nc2ccc(C)cn2c(=O)c1/C=C1\SC(=S)N(C(C)CC)C1=O (stereo unspecified) | 148% (inactive) | 
25 | CCOc1cc2c(cc1/C=C/C(=O)O)OC(C)C2 (stereo unspecified) | -2.8% (inactive) | 
26 | N#CC1(C#N)C(c2ccccc2)OC23CCCCCC2C1(C#N)C(=N)O3 (stereo unspecified) | 10% (inactive) | 
27 | COc1ccc(N=Cc2cc(Cc3ccccc3Cl)cc([N+](=O)[O-])c2O)cc1OC | 69.3% (inactive) | 19.7
28 | COc1ccc2cc(/C=C3\SC(=S)NC3=O)c(N3CCOCC3)nc2c1 | 63.1% (active) | 
29 | CCOC(=O)CCSc1nc(C)cc(C(F)(F)F)c1C#N | 82% (active) | 50.9
30 | O=C(O)c1ccccc1NS(=O)(=O)c1cccc(-n2sc3ccccc3c2=O)c1 | 54.9% (active) | 
31 | C=CCn1c(SC(C)C(=O)NCc2ccc3c(c2)OCO3)nnc1C1CCCCC1 (stereo unspecified) | -0.3% (inactive) | 
32 | C=CCN1C(=O)/C(=C\C=C2\N(C)c3ccccc3C2(C)C)SC1=S | 54.6% (active) | 
33 | COc1cccc(N2C(=O)C(c3ccccc3)=C(c3nc4ccccc4s3)C2NC(C)=O)c1 (stereo unspecified) | 0.6% (inactive) | 
34 | Cc1ccc(C)n1C(Cc1ccccc1)C(=O)O (stereo unspecified) | 67.3% (active) | 
35 | N#Cc1cc(C(=O)c2cc(F)ccc2O)cn(-c2nccs2)c1=O | 151% (inactive) | 
36 | N#Cc1c(-c2ccccc2)nc(SCC(=O)Nc2ccccc2F)[nH]c1=O | 14.2% (inactive) | 
37 | COc1cc(/C=C2/C(=O)NN(c3cccc(Cl)c3)C2=O)cc(OC)c1O | 104% (active) | 80.5
38 | CC1CCc2c(sc(NC(=O)C3c4ccccc4Oc4ccccc43)c2C(N)=O)C1 (stereo unspecified) | -1.5% (inactive) | 
39 | Oc1c(C=Nc2cccc3cccnc23)sc2ccccc12 | 85.8% (active) | 50.9
40 | CN(c1ccc(C(=O)N2CCCCC2)cc1)S(=O)(=O)c1cccs1 | 0.7% (inactive) | 
41 | O=C(O)c1ccc(COc2ccccc2/C=C2\NC(=O)N(Cc3ccc(F)cc3)C2=O)cc1 | 37.2% (inactive) | 
42 | Nc1c(C(=O)N/N=C/c2ccc(F)cc2)oc2nc(-c3ccccc3)cc(-c3ccco3)c12 | 44.8% (inactive) | 
43 | CCCCC/S(CC1CC1(Cl)Cl)=N\S(=O)(=O)c1ccc(C)cc1 (stereo unspecified) | 0.9% (inactive) | 
44 | O=C1N=C(N2CCN(c3ccccc3)CC2)S/C1=C\c1ccco1 | 0.9% (inactive) | 
45 | COCCCn1c(=O)/c(=C\c2ccccc2OC(F)F)s/c1=C(/C#N)C(=O)NC(C)C | 75.2% (inactive) | 5.3
46 | O=C(/C=C/c1ccco1)Nc1cc(Cl)ccc1C(=O)O | 74.9% (active) | 

Row | Compound | inhibition (at 20 µM) | inhibition [1] [%]
47 | COC(=O)c1cc(N2CCN(C)CC2)nc2ccccc12 | 114% (active) | 
48 | Cc1ccc(C(=O)/C=C/c2c[nH]c3ccccc23)cc1 | 2.2% (inactive) | 
49 | Cc1ccc(CSc2nc3ccccc3c(=O)n2CCCC(=O)NCc2ccco2)cc1 | -1.1% (inactive) | 
50 | Cc1ccc(N=C2NC(=O)/C(=C/c3cn(C)c4ccccc34)S2)cc1C | 74.7% (active) | 73.2
51 | O=C1C(=Cc2ccco2)C(=O)c2ccccc21 | 33.3% (inactive) | 
52 | CCCCCn1c(=O)[nH]c2cc(C(=O)NCCN3CCCCC3C)ccc2c1=O (stereo unspecified) | 0.7% (inactive) | 
53 | COc1ccc(C2/C(=C(/O)c3ccc(F)cc3)C(=O)C(=O)N2c2ccccn2)cc1OC (stereo unspecified) | 0.2% (inactive) | 
54 | CCCCc1nc2cc(C(=O)N3CCNC(=O)C3)ccc2o1 | 0.8% (inactive) | 
55 | Cc1nn(-c2ccccc2)c(Cl)c1/C=C1\SC(=S)N(CCCCCC(=O)O)C1=O | 33% (inactive) | 
56 | CC1CCN(C(=O)CSc2nc3ccccc3c(=O)[nH]2)CC1 | -0.9% (inactive) | 
57 | O=C(NC1CCc2ccccc21)c1cc(COc2c(F)cccc2F)on1 (stereo unspecified) | 0.3% (inactive) | 
58 | COc1ccc(-c2nc(N3CCCCCC3)sc2C(=O)c2ccccc2)cc1 | 0.2% (inactive) | 
59 | Cc1cc(C)c(/C=N/n2c(C)cc(C)c(C#N)c2=O)c(C)c1 | -2.5% (inactive) | 
60 | Nc1c(C(=O)N/N=C/c2cccnc2)oc2nc(-c3ccccc3)cc(-c3ccco3)c12 | 32.7% (inactive) | 
61 | CCOC(=O)c1nc2sc3c(c2c(=O)[nH]1)CCCC3 | 0.4% (inactive) and 2.4% (inactive) | 
62 | CC(C)N(C(=O)Cn1cc(S(=O)(=O)CC(=O)NC2CCCCC2)c2ccccc21)C(C)C | -0.7% (inactive) | 
63 | O=c1c(-c2ccccc2)coc2c(CN3CCCCC3)c(O)ccc12 | 0.2% (inactive) | 
64 | N#C/C(=C/c1ccccc1OCc1ccc(F)cc1)c1ccc(C(=O)O)cc1 | 31% (inactive) | 
65 | CC(=O)Sc1nc(-c2ccccc2)[nH]c1S(=O)(=O)c1ccc(C)cc1 | 60.7% (active) | 
66 | COc1ccc2cc3[n+](cc2c1OC)CCc1cc2c(cc1-3)OCO2 | -1.4% (inactive) | 
67 | Cc1cc(N2C(=O)C(O)=C(C(=O)c3ccco3)C2c2ccc([N+](=O)[O-])cc2)no1 (stereo unspecified) | 1.4% (inactive) | 
68 | COc1ccc(O)c(/C=c2/sc3nc4cc(C)c(C)cc4n3c2=O)c1 | -3.1% (inactive) | 
69 | C=CCOC(=O)CCC(=O)Nc1cc(OC)nc(OC)n1 | -0.6% (inactive) | 

Row | Compound | inhibition (at 20 µM) | inhibition [1] [%]
70 | Oc1ccc(Br)cc1/C=N/n1c(-c2ccccc2)n[nH]c1=S | 6% (inactive) | 
71 | CC(C)(C)c1cc(C(=O)C[n+]2ccc(C(=O)NCCCO)cc2)cc(C(C)(C)C)c1O | -4% (inactive) | 
72 | COc1ccccc1-c1ccc(/C=C2/C=C(CC(C)C)OC2=O)o1 | 40.1% (inactive) | 
73 | CCCNC(=O)Cn1c(=O)/c(=C\c2ccc(-c3ccc([N+](=O)[O-])cc3)o2)s/c1=C\C(=O)C(C)(C)C | 145% (inactive) | 
74 | CCOc1cc2c(cc1C=O)OC(C)C2 (stereo unspecified) | 0.9% (inactive) | 
75 | CNC(=O)c1ccc(-c2cc(C(F)(F)F)nn2C)s1 | -1.4% (inactive) | 
76 | COc1ccc(OC)c(/C=C2\SC(=S)N(Cc3cccnc3)C2=O)c1 | 36.3% (inactive) | 
77 | COc1cc2c(cc1NC(=S)NC(=O)/C=C/c1ccco1)oc1ccccc12 | 67.5% (active) | 
78 | COc1cccc(-c2c(C(=O)N/N=C/c3cccnc3)nnn2-c2nonc2N)c1 | -0.9% (inactive) | 
79 | COc1ccc(CCN2CCCn3c2nc2c3c(=O)n(CC(C)C)c(=O)n2C)cc1OC | 0.5% (inactive) | 
80 | CCOC(=O)C1CCN(C(=O)Nc2ccc3nc(C)c(C)nc3c2)CC1 | 0.1% (inactive) | 
81 | O=c1c2ccccc2nc(/C=C/c2c[nH]c3ccccc23)n1CCO | 5.3% (inactive) | 
82 | O=C(O)CCN1C(=O)/C(=C/c2ccc(-c3nc4ccccc4s3)o2)SC1=S | 24.8% (inactive) | 
83 | CSc1ccccc1C(=O)NCC(c1ccco1)N(C)C (stereo unspecified) | -2.2% (inactive) | 
84 | O=C(CC1Nc2cccc3cccc(c23)NC1=O)Nc1ccccc1 (stereo unspecified) | 57.7% (active) | 
85 | C=CCn1cc(/C=C/c2cc[n+](C)cc2)c2ccccc21 | 185% (inactive) | 
86 | Cn1nnnc1SCc1ccccc1F | 2.4% (inactive) | 
87 | COCCCN(C(=S)NC(=O)C(C)(C)C)c1c(N)n(Cc2ccccc2)c(=O)[nH]c1=O | -2.2% (inactive) | 
88 | CS(=O)(=O)C1=NSC2=NC(=O)/C(=C\c3ccc(OC(=O)c4ccco4)cc3)C(=N)N21 | 47.4% (inactive) | 
89 | O=c1/c(=C/c2ccc(O)c([N+](=O)[O-])c2)sc2nc3ccccc3n12 | 50.3% (active) | 
90 | O=C1S/C(=C\c2ccccc2)C(=O)N1CC(O)Cn1c2ccccc2c2ccccc21 (stereo unspecified) | 0.2% (inactive) | 
